Consider 18 compounds from PubChem BioAssay (NCATS).

Records with an inconclusive call do not appear. Unmarked numbers belong to inactive results. Active and inactive are the calls of the source. Calls follow the shape of the dose curve; as a rule, active = well fitted inhibition curve with a large enough effect; inconclusive = small, poorly fitted or top-dose-only effect; inactive = flat fitted curve, though single readings scatter.
Potency is read from the fitted curve at half-maximal effect.

In this assay the test system is CP194. The experiment in a line: qHTS profiling for inhibitors of Plasmodium falciparum proliferation (AID 504749). Also: nearly all actives have a fitted effect of over 60% in size.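 As to activity, negative = inhibition: 0% = DMSO vehicle and full inhibition = artemisinin control.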 The note with it: P. falciparum in erythrocytes, SYBR Green DNA, 72 h; series mostly up to 28.7 µM; activity, negative = inhibition: at the top concentration. A digest of the protocol: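 Each compound contacts P. falciparum-infected red blood cells for 72 h at 37 C; lysis buffer (Tris, EDTA, saponin, Triton X, SYBR Green I) is added and fluorescence measured next morning; values normalized to controls.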
Background: Quantitative high-throughput screening tests each substance at several concentrations.
Turning to `S=P(N1CC1)(N1CC1)N1CC1`, the “activity, negative = inhibition” value is 1.19%.
As for `COc1ccc(-c2ccc3cc(C(=O)O)ccc3c2)cc1C12CC3CC(CC(C3)C1)C2`, the “activity, negative = inhibition” value is 1.48%.
On to `COC(=O)Nc1nc2ccc(C(=O)c3ccccc3)cc2[nH]1`, for which the “activity, negative = inhibition” value was -14.7% [at 12.8 µM].
`COc1ccc2cc3[n+](cc2c1OC)CCc1cc2c(cc1-3)OCO2`: the Potency was 2130 nM (active).
For `CNNCc1ccc(C(=O)NC(C)C)cc1`, the “activity, negative = inhibition” value is 3.65%.
With `N=C(N)c1ccc(OCCCCCOc2ccc(C(=N)N)cc2)cc1`, the Potency was 849 nM (active).
In the case of `CCc1cc(C(N)=S)ccn1`, the “activity, negative = inhibition” value was 0.0923%.
On the same count and under the same terms, in the case of `COC(=O)Nc1nc2ccc(Sc3ccccc3)cc2[nH]1` it was -3.04% [at 12.8 µM].
For `C1CCC(C(CC2CCCCN2)C2CCCCC2)CC1` (stereo not drawn), the Potency is 15100 nM (active).
Regarding `CC(C)Cn1cnc2c(N)nc3ccccc3c21`, the “activity, negative = inhibition” value is -7.08%.
In the case of `CCCc1nc(C)c2c(=O)[nH]c(-c3cc(S(=O)(=O)N4CCN(CC)CC4)ccc3OCC)nn12`, the “activity, negative = inhibition” value is -0.381%.
Take `CC(C)(Sc1cc(C(C)(C)C)c(O)c(C(C)(C)C)c1)Sc1cc(C(C)(C)C)c(O)c(C(C)(C)C)c1`: the “activity, negative = inhibition” value is 3.66% [at 12.8 µM].
`COc1cc(NCc2ccc3nc(N)nc(N)c3c2C)cc(OC)c1OC`: the Potency is 2690 nM (active).
In the case of `Cc1nnc(NS(=O)(=O)c2ccc(N)cc2)s1`, the “activity, negative = inhibition” value is -1.09%.
For the compound `Nc1nc(N)c2nc(CNc3ccc(C(=O)NC(CCC(=O)O)C(=O)O)cc3)cnc2n1` (stereo not drawn), the “activity, negative = inhibition” value was -2.2%.
Turning to `CC(C)(C)C(=O)OCOP(=O)(COCCn1cnc2c(N)ncnc21)OCOC(=O)C(C)(C)C`, the “activity, negative = inhibition” value is -15.2%.
Take `CCOC(=O)[C@H](CCc1ccccc1)N[C@H]1CS[C@H](c2cccs2)CN(CC(=O)O)C1=O`: the “activity, negative = inhibition” value is -12.1%.
With `CNC(=O)c1cc(Oc2ccc(NC(=O)Nc3ccc(Cl)c(C(F)(F)F)c3)cc2)ccn1`, the Potency was 10700 nM (active).
